# Test results published in PubChem BioAssay (EPA / NIEHS).
# Activity calls are given as the source filed them. How the source made its calls: active means hit-call score of the fitted dose curve at least 0.9, where 1 is the maximum; inactive means score below 0.9.
# Tests used:
# Details in all cases: mRNA level, 48 h; actives raise or lower the signal
# [1] = read-out: Cytochrome P450 (CYP24A1), CYP24A1 (gene 1591); test: LTEA_HepaRG_CYP24A1: Life Technologies and Expression Analysis (LTEA) Assay for Cytochrome P450 (CYP24A1) using HepaRG (AID 2283478)
# Summary of the method: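 mRNA of CYP24A1 quantified by TaqMan qRT-PCR (ACTB/GAPDH/POLR2A normalization) after 48 h chemical exposure of HepaRG cells, top concentration 100 uM, half-log steps, 0.5% DMSO vehicle, duplicates. Curves fitted bidirectionally against DMSO baseline.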
# [2] = read-out: Cytochrome P450 (CYP1A2), CYP1A2 (gene 1544); test: LTEA_HepaRG_CYP1A2: Life Technologies and Expression Analysis (LTEA) Assay for Cytochrome P450 (CYP1A2) using HepaRG (AID 2283479)
# Summary of the method: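 CYP1A2 transcript measured by TaqMan qRT-PCR against three housekeeping genes after 48-hour chemical exposure of HepaRG cells. Eight-point half-log series topping at 100 uM in 0.5% DMSO, duplicates; gain or loss fitted relative to vehicle.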
# [3] = read-out: cysteine-aspartic acid protease (CASP8), CASP8 (gene 841); test: LTEA_HepaRG_CASP8: Life Technologies and Expression Analysis (LTEA) Assay for cysteine-aspartic acid protease (CASP8) using HepaRG (AID 2283480)
# Summary of the method: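 CASP8 transcript measured by TaqMan qRT-PCR with ACTB/GAPDH/POLR2A normalization, after 48 h chemical exposure of HepaRG cells in serum-free induction medium. Eight concentrations, top 100 uM, half-log steps, 0.5% DMSO vehicle; fits in both directions versus DMSO.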
# [4] = read-out: Cytochrome P450 (CYP2B6), CYP2B6 (gene 1555); test: LTEA_HepaRG_CYP2B6: Life Technologies and Expression Analysis (LTEA) Assay for Cytochrome P450 (CYP2B6) using HepaRG (AID 2283481)
# Summary of the method: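 CYP2B6 transcript level quantified by qRT-PCR against three housekeeping genes, fitted bidirectionally relative to DMSO. HepaRG cultures received chemicals for 48 h, 8-point half-log series from 100 uM in 0.5% DMSO, duplicate wells, serum-free induction medium.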
# [5] = read-out: Cytochrome P450 2C19 (Homo sapiens) (UniProt P33261); test: LTEA_HepaRG_CYP2C19: Life Technologies and Expression Analysis (LTEA) Assay for CYP2C19 using HepaRG (AID 2283482)
# Summary of the method: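 CYP2C19 transcript levels by qRT-PCR, normalized to three housekeeping genes, in HepaRG cells after 48 h chemical exposure. Eight-point half-log series topping at 100 uM, 0.5% DMSO vehicle. Increases and decreases both fitted against DMSO.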
# CYP2C8 (gene 1558) = test: LTEA_HepaRG_CYP2C8: Life Technologies and Expression Analysis (LTEA) Assay for CYP2C8 using HepaRG (AID 2283483)
# Summary of the method: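 CYP2C8 expression measured by TaqMan qRT-PCR and normalized to three housekeeping genes. HepaRG cultures were treated for 48 h with an eight-point half-log series topping at 100 uM, vehicle 0.5% DMSO, duplicates; fitted both directions against DMSO.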
# CYP2C9 (gene 1559) = test: LTEA_HepaRG_CYP2C9: Life Technologies and Expression Analysis (LTEA) Assay for CYP2C9 using HepaRG (AID 2283484)
# Summary of the method: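 CYP2C9 transcript level, quantified by TaqMan qRT-PCR against three housekeeping genes, was fitted bidirectionally relative to 0.5% DMSO. HepaRG cultures were treated 48 h, in duplicate, at eight half-log concentrations topping at 100 uM.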
# CYP2E1 (gene 1571) = test: LTEA_HepaRG_CYP2E1: Life Technologies and Expression Analysis (LTEA) Assay for CYP2E1 using HepaRG (AID 2283485)
# Summary of the method: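 Readout is qRT-PCR of CYP2E1 mRNA, normalized to three housekeeping genes and fitted bidirectionally against 0.5% DMSO. HepaRG cells were dosed 48 h at eight concentrations, highest 100 uM with half-log dilutions.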
# CYP4A11 (gene 1579) = test: LTEA_HepaRG_CYP4A11: Life Technologies and Expression Analysis (LTEA) Assay for CYP4A11 using HepaRG (AID 2283486)
# Summary of the method: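 Readout is CYP4A11 transcript level by qRT-PCR, normalized to three housekeeping genes and fitted bidirectionally against 0.5% DMSO. Human HepaRG cells were treated 48 h, in duplicate, with an 8-point half-log series topping at 100 uM.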
# [6] = read-out: Cytochrome P450 3A4 (Homo sapiens) (UniProt P08684); test: LTEA_HepaRG_CYP3A4: Life Technologies and Expression Analysis (LTEA) Assay for CYP3A4 using HepaRG (AID 2283487)
# Summary of the method: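 Differentiated HepaRG cells in serum-free induction medium exposed in duplicate for 48 h to 8 half-log concentrations up to 100 uM in 0.5% DMSO. CYP3A4 mRNA measured by qRT-PCR normalized to ACTB, GAPDH and POLR2A; bidirectional fit versus DMSO.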
# [7] = read-out: DNA damage-inducible transcript 3 (DDIT3), DDIT3 (gene 1649); test: LTEA_HepaRG_DDIT3: Life Technologies and Expression Analysis (LTEA) Assay for DNA damage-inducible transcript 3 (DDIT3) using HepaRG (AID 2283488)
# Summary of the method: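 Cells are human HepaRG liver cells treated for 48 h with eight half-log concentrations up to 100 uM in 0.5% DMSO. Transcript levels come from qRT-PCR normalized to three housekeeping genes, with activity fitted in both directions relative to vehicle.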
# [8] = read-out: Pro-epidermal growth factor (Homo sapiens) (UniProt P01133); test: LTEA_HepaRG_EGF: Life Technologies and Expression Analysis (LTEA) Assay for Epidermal growth factor (EGF) using HepaRG (AID 2283489)
# Summary of the method: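 EGF transcript measured by Fluidigm TaqMan qRT-PCR with three housekeeping genes for normalization, 48 h after dosing HepaRG cultures in duplicate (top 100 uM, half-log steps, 0.5% DMSO vehicle). Gain or loss relative to DMSO fitted.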
# [9] = read-out: Early growth response protein 1 (EGR1) transcription factor, EGR1 (gene 1958); test: LTEA_HepaRG_EGR1: Life Technologies and Expression Analysis (LTEA) Assay for Early growth response protein 1 (EGR1) transcription factor using HepaRG (AID 2283490)
# Summary of the method: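 EGR1 transcript levels quantified by qRT-PCR (Fluidigm arrays) against three housekeeping genes after 48 h chemical exposure of HepaRG cells. Eight-point half-log series topping at 100 uM, 0.5% DMSO vehicle, analyzed for gain or loss.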
# [10] = read-out: Ezrin (EZR), EZR (gene 7430); test: LTEA_HepaRG_EZR: Life Technologies and Expression Analysis (LTEA) Assay for Ezrin (EZR) using HepaRG (AID 2283491)
# Summary of the method: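 Differentiated human HepaRG cells, 48 h after plating, were exposed in serum-free induction medium for 48 hours to eight half-log concentrations up to 100 uM in 0.5% DMSO. EZR mRNA was measured by TaqMan qRT-PCR, normalized to ACTB, GAPDH and POLR2A, and fitted bidirectionally against DMSO.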
# [11] = read-out: Cytochrome P450 3A7 (Homo sapiens) (UniProt P24462); test: LTEA_HepaRG_CYP3A7: Life Technologies and Expression Analysis (LTEA) Assay for CYP3A7 using HepaRG (AID 2283492)
# Summary of the method: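 CYP3A7 transcript measured by qRT-PCR (ACTB, GAPDH, POLR2A normalization) after 48 h chemical exposure of HepaRG cells in duplicate. Eight half-log concentrations, maximum 100 uM, 0.5% DMSO vehicle; bidirectional curve fitting against DMSO baseline.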
# CYP3A5 (gene 1577) = test: LTEA_HepaRG_CYP3A5: Life Technologies and Expression Analysis (LTEA) Assay for CYP3A5 using HepaRG (AID 2283493)
# Summary of the method: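 Human HepaRG hepatic cells receive 48 h chemical treatment at eight concentrations (half-log steps from 100 uM) in 0.5% DMSO. Expression of CYP3A5 is quantified by Fluidigm qRT-PCR and normalized to three reference genes.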
# [12] = read-out: Fatty Acid-Binding Protein 1 (FABP1), FABP1 (gene 2168); test: LTEA_HepaRG_FABP1: Life Technologies and Expression Analysis (LTEA) Assay for Fatty Acid-Binding Protein 1 (FABP1) using HepaRG (AID 2283494)
# Summary of the method: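 FABP1 expression by TaqMan qRT-PCR, normalised to three housekeeping genes, in HepaRG cells after 48 h chemical treatment. Eight-point half-log series topping at 100 uM in 0.5% DMSO, duplicates; gain or loss fitted relative to vehicle.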
# [13] = read-out: Cytochrome P450 4A22 (Homo sapiens) (UniProt Q5TCH4); test: LTEA_HepaRG_CYP4A22: Life Technologies and Expression Analysis (LTEA) Assay for Cytochrome P450 4A22 (CYP4A22) using HepaRG (AID 2283495)
# Summary of the method: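 Gene expression measured by qRT-PCR against three housekeeping genes (ACTB, GAPDH, POLR2A), with gain or loss fitted relative to 0.5% DMSO vehicle. HepaRG cultures received 48 h chemical treatment, top concentration 100 uM, half-log steps, duplicate wells.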
# [14] = read-out: Cytochrome P450 7A1 (Homo sapiens) (UniProt P22680); test: LTEA_HepaRG_CYP7A1: Life Technologies and Expression Analysis (LTEA) Assay for Cytochrome P450 7A1 (CYP7A1) using HepaRG (AID 2283496)
# Summary of the method: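 HepaRG, 48 h exposure, 8-pt half-log series from 100 uM, 0.5% DMSO vehicle, duplicates. Readout: TaqMan qRT-PCR mRNA vs three housekeeping genes; bidirectional curve fit against DMSO baseline.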
# [15] = read-out: Glutathione S-Transferase (GSTA2), GSTA2 (gene 2939); test: LTEA_HepaRG_GSTA2: Life Technologies and Expression Analysis (LTEA) Assay for Glutathione S-Transferase (GSTA2) using HepaRG (AID 2283497)
# Summary of the method: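 GSTA2 transcript levels came from Fluidigm TaqMan qRT-PCR normalized to three housekeeping genes, fitted in both directions against DMSO. HepaRG cultures received chemicals for 48 h in serum-free induction medium (0.5% DMSO), 8 half-log concentrations up to 100 uM, duplicate.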
# Chain of Cytochrome P450 3A4 (Homo sapiens) (P08684 whole entry, looked up): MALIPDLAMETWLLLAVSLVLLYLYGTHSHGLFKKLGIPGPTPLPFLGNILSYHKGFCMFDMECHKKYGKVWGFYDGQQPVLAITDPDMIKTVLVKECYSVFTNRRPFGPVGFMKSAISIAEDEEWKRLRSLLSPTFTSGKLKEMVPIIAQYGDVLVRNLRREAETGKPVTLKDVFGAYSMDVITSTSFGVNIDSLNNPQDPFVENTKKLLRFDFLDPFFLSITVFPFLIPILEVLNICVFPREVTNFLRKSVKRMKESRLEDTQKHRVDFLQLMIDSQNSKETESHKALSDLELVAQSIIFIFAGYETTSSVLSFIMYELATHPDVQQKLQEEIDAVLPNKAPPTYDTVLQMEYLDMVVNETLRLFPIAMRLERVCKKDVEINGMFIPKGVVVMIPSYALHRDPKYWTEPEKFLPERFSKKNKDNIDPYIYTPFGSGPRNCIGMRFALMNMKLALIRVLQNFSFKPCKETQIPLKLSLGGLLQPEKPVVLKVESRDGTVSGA
# Chain of Cytochrome P450 2C19 (Homo sapiens) (P33261 whole entry, looked up): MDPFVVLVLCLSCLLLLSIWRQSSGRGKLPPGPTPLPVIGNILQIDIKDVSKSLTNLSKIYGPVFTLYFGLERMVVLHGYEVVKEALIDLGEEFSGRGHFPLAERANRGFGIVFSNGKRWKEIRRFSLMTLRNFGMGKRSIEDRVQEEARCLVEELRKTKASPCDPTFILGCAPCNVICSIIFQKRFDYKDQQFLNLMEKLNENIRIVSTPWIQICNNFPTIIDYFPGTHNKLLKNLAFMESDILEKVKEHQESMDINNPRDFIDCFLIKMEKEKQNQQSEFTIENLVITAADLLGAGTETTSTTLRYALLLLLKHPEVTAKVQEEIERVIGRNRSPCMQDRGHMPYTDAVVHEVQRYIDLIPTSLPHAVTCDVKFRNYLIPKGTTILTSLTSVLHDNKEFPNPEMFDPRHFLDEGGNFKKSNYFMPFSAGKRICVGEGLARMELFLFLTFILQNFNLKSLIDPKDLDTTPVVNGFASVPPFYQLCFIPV
# Chain of Cytochrome P450 3A7 (Homo sapiens) (P24462 whole entry, looked up): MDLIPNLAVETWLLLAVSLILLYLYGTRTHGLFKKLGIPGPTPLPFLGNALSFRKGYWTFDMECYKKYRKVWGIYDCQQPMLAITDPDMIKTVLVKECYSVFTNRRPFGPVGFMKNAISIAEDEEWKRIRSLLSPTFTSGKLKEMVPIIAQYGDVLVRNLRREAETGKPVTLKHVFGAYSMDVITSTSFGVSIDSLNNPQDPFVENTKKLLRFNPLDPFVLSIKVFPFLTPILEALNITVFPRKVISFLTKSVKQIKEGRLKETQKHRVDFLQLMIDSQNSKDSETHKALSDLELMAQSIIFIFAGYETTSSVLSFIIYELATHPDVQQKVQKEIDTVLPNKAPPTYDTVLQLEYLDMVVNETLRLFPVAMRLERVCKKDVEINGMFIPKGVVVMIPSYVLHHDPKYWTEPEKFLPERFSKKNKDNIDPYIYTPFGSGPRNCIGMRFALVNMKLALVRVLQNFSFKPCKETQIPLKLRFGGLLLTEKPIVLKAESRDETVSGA
smiles,measurement,setting,value
COc1cc(-c2nc(NC(=O)c3cc4cc(C)cc(C)c4n3CC(=O)O)sc2CCC2CCCCC2)c(OC)cc1Cl,outcome,[1],inactive
same,AC50,[2],4.88 µM (active)
same,AC50,[3],11 µM (active)
same,AC50,[4],5.76 µM (active)
same,AC50,[5],7.57 µM (active)
same,AC50,CYP2C8 (gene 1558),6.7 µM (active)
same,AC50,CYP2C9 (gene 1559),6.47 µM (active)
same,AC50,CYP2E1 (gene 1571),7.86 µM (active)
same,AC50,CYP4A11 (gene 1579),8.34 µM (active)
same,AC50,[6],7.45 µM (active)
same,AC50,[7],10.9 µM (active)
same,AC50,[8],29.1 µM (active)
same,AC50,[9],42.2 µM (active)
same,AC50,[10],19.8 µM (active)
same,AC50,[11],7.24 µM (active)
same,AC50,CYP3A5 (gene 1577),9.6 µM (active)
same,AC50,[12],4.12 µM (active)
same,AC50,[13],6.57 µM (active)
same,AC50,[14],4.44 µM (active)
Cc1ccc(N(C)C)cc1,outcome,[1],inactive
same,AC50,[2],23.9 µM (active)
same,outcome,[3],inactive
same,AC50,[4],50 µM (active)
same,outcome,[5],inactive
same,outcome,CYP2C8 (gene 1558),inactive
same,outcome,CYP2C9 (gene 1559),inactive
same,outcome,CYP2E1 (gene 1571),inactive
same,outcome,CYP4A11 (gene 1579),inactive
same,outcome,[6],inactive
same,outcome,[7],inactive
same,outcome,[8],inactive
same,outcome,[9],inactive
same,outcome,[10],inactive
same,outcome,CYP3A5 (gene 1577),inactive
same,outcome,[12],inactive
same,outcome,[14],inactive
same,outcome,[15],inactive
O=C(N[C@@H](Cc1ccccc1)[C@@H](O)C(=O)N1C[C@@H](O)[C@@H](O)C1)c1cc2cc(Cl)ccc2[nH]1,outcome,[1],inactive
same,AC50,[2],74.1 µM (active)
same,outcome,[3],inactive
same,AC50,[4],11.9 µM (active)
same,AC50,[5],4.24 µM (active)
same,outcome,CYP2C8 (gene 1558),inactive
same,AC50,CYP2C9 (gene 1559),12.5 µM (active)
same,outcome,CYP2E1 (gene 1571),inactive
same,outcome,[6],inactive
same,outcome,[9],inactive
same,AC50,[10],9.92 µM (active)
same,AC50,[11],12.6 µM (active)
same,outcome,CYP3A5 (gene 1577),inactive
same,outcome,[12],inactive
same,AC50,[13],14.3 µM (active)
same,outcome,[14],inactive
CN[C@H]1CC[C@@H](c2ccc(Cl)c(Cl)c2)c2ccc(S(N)(=O)=O)cc21,outcome,[1],inactive
same,outcome,[2],inactive
same,outcome,[3],inactive
same,AC50,[4],11.4 µM (active)
same,outcome,[5],inactive
same,outcome,CYP2C8 (gene 1558),inactive
same,AC50,CYP2C9 (gene 1559),34.1 µM (active)
same,AC50,CYP4A11 (gene 1579),21.4 µM (active)
same,AC50,[6],89.2 µM (active)
same,AC50,[7],63 µM (active)
same,outcome,[8],inactive
same,AC50,[9],83 µM (active)
same,outcome,[10],inactive
same,outcome,CYP3A5 (gene 1577),inactive
same,AC50,[12],50 µM (active)
same,AC50,[13],15.8 µM (active)
same,AC50,[14],12.2 µM (active)
same,outcome,[15],inactive
